IL-1B inflam inh = inflammasome signaling inhibition, IL-1 beta readout | 4.7% of 360,000 active | activity change, % at 57.5 µM | AID 743279 | THP-1 LPS/ATP IL-1B secretion, AlphaLISA, 16 h; hits give low values; in the data active = activity change below about -50%; inconclusive = mostly about -30% to -49%
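THP-1 cells pretreated 1 hr with compounds (up to 57.5 uM final), then stimulated with LPS (250 ng/mL final) plus ATP (1.25 mM final); secreted IL-1B measured by AlphaLISA after 16 hr, decreased signal indicating inhibition.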
TDP1 cell noCPT = qHTS for Inhibitors of human tyrosyl-DNA phosphodiesterase 1 (TDP1): qHTS in cells in absence of CPT; DT40 Tdp1-/- hTDP1 cells, no CPT, ATP luminescence, 48 h; Potency, µM (titrated, usually from 46.2 µM), without a hit: at the highest dose activity change, negative = growth inhibition, hits mostly inhibitors; 15% of 420,000 active; note: potency is the fitted concentration of half-maximal effect; nearly all actives have a fitted effect of over 55% in size
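Luminescent ATP content (CellTiter-Glo) served as the growth readout. Knockout chicken DT40 cells expressing human TDP1 were exposed to compounds without camptothecin for a minimum 48 hr at 37 °C.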
HT1080NT lethal = kills 2HG-producing HT-1080-NT fibrosarcoma cells; 1.6% of 360,000 active; Potency, µM (series often up to 46.1 µM), without a hit: at the highest dose activity, negative = less viability, usual class: cytotoxic; HT-1080-NT fibrosarcoma viability, CellTiter-Glo ATP luminescence, 48 h;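 note: NT is the 2HG producing partner of a matched IDH1 knockdown line; potency is the fitted concentration of half-maximal effect; 0% = DMSO-treated cells and -100% = media-only wells without cells; nearly all actives have a fitted effect of over 55% in size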
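Luminescent CellTiter-Glo readout after 48 hours of compound exposure at 37 degrees C defined viability of HT-1080-NT cells. Activity was normalized to DMSO wells and cell-free media wells; concentration-response curves were fitted and assigned curve classes.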
DT40 TDP1 CPT = DT40-hTDP1 cell growth loss with CPT. Potency, µM (titrated, usually from 46.2 µM), for the others: top-dose activity change, negative = growth inhibition, actives largely listed as inhibitors. 12% of 420,000 active. chicken DT40 Tdp1-/-;hTDP1 cells + 20 nM CPT, ATP luminescence, 48 h; note: potency is the fitted concentration of half-maximal effect; nearly all actives have a fitted effect of over 55% in size
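Chicken DT40 Tdp1-/- cells complemented with human TDP1, 400 cells/well, exposed to compounds plus 20 nM camptothecin for at least 48 h at 37 C; viability read as ATP content by CellTiter-Glo luminescence.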
HT1080 IDH1KD tx = HT-1080 IDH1 knockdown cell toxicity (counter line). HT-1080 IDH1 knockdown viability, ATP luminescence, 48 h. Potency, µM (highest dose often 46.1 µM), for inactives: at the top dose activity, negative = toxicity, actives largely listed as cytotoxic. 2% of 360,000 active. AID 686971;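 note: potency is the fitted concentration of half-maximal effect; 0% = DMSO wells and -100% = cell-free medium wells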
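Luminescent ATP read-out (CellTiter-Glo, 10 min at room temperature) after 48 h compound exposure at 37 °C gave viability of IDH1-knockdown HT-1080 cells. Activity was normalised to DMSO and cell-free wells, then fitted as concentration-response curves.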
The depositor's hits bear a star; ? = inconclusive; / = no result given; [ ] = another dose, or the depositor's remark. Rows were chosen to be rich in hits. Some 19% of all compounds tested hit in one or more screens of this group. Unless noted, calls come from the whole dose curve; as a rule, active = well fitted curve in the direction sought with a large enough effect; inconclusive = small, poorly fitted or top-dose-only effect, or another doubt; inactive = no such curve, though single readings can be large; an effect the other way counts as inactive or inconclusive. Unless noted, % is set by controls: 0 for no effect and ±100 for the full control effect.

SMILES	IL-1B inflam inh	TDP1 cell noCPT	HT1080NT lethal	DT40 TDP1 CPT	HT1080 IDH1KD tx
O=C(Nc1cccc(S(=O)(=O)Nc2ccc(SC(F)F)cc2)c1)C1CCC1	-1	?	15µM*	?	-16%
Cc1ccc([C@H]2C(C(=O)O)=CC[C@@H](c3ccc(C)cc3)N2S(=O)(=O)c2ccc(C)cc2)cc1	-22	-10%	-4%	-4%	-12%
O=C(c1ccco1)N1N=C(c2ccccc2O)CC1c1cccs1 (stereo not given)	0	?	1%	-27%	2%
Cn1ncc(Br)c1NC(=O)c1cc(Cl)cc(Cl)c1	-11	-24%	-2%	-3%	-11%
COc1ccc(OC)c(/C=N/NC(=O)c2c(C)nc3ccc(C)cn23)c1	32	?	2%	?	4%
CCN(CC)S(=O)(=O)c1cccc(C(=O)Nc2sc3c(c2C#N)CCC(C)C3)c1 (stereo not given)	/	?	/	-27%	/
CCN(Cc1ccccc1)C(=O)c1cccc(S(=O)(=O)N2CCN(c3ccc(F)cc3)CC2)c1	-26	16µM*	-7%	18µM*	-11%
CN[C@H]1C[C@H]2c3cc(N4CCN(C)CC4)ccc3CCN2C(=O)[C@H]1[C@H](C)O	12	-11%	0%	-12%	-2%
COc1ccc(-c2nnc3sc(-c4cccs4)nn23)cc1OC	-52*	11µM*	8%	10µM*	9%
N=c1n(CCN2CCCCC2)c2ccccc2n1CC(=O)c1cccc([N+](=O)[O-])c1	67	18µM*	0%	?	-2%
Cc1ccccc1NC(=O)C(C)Sc1nnc(-c2ccncc2)n1CC1CCCO1 (stereo not given)	3	-13%	1%	-5%	-4%
CCCCCCCCN1C(=O)[C@H](CC(=O)NCCCOCCCC)C[C@@]2(C(=O)OC)CCCCC=C12	-78*	18µM*	?	13µM*	?
CC(C)Oc1ccc(CNC(=O)c2ccc3nc(C(C)C)oc3c2)cc1	/	?	/	4%	/
CCOc1ccc(CN2CCN(c3ncnc4scc(-c5ccccc5)c34)CC2)cc1	16	8.2µM*	8%	?	-4%
CCOCCCNC(=O)c1cc(=O)n(Cc2cccc(C)c2)c2ccccc12	21	21µM*	-5%	?	-18%
NCCC[C@H](N)C(=O)O	/	3%	/	5%	/
CCCCc1c(-c2cccc(OC)c2)ncn1CCc1ccccc1OC	-96*	18µM*	21µM*	15µM*	26µM*
Cc1ccc(-n2c(=O)[nH]c3c(C(N)=O)nc(CC(C)C)nc32)cc1	1	-14%	-4%	-23%	-2%
CCOC(=O)c1ccc(N2CCOCC2)c(NC(=O)c2ccc3c(c2)OCO3)c1	23	-19%	-9%	-19%	-10%
O=C(c1ccco1)N1C(=O)c2cccc3cccc1c23	0	18µM*	22%	12µM*	12%
COc1ccc(N=C2SCC(=O)N2CCc2ccc(OC)c(OC)c2)cc1	-11	26µM*	-1%	?	2%
Cc1ccccc1COC[C@H](CC(C)C)N1CCN(C(=O)c2cccc(C(F)(F)F)c2)CCC1=O	-16	13µM*	-1%	16µM*	0%
Cc1cccc(-c2oc3ccc(-c4ccc5c(c4)OCO5)cc3c2C(=O)OCc2ccc(O)cc2)c1	14	?	-3%	16µM*	1%
COC(=O)C1=C(C)N(Cc2ccccc2)C(=NCCCCO)N[C@H]1CCc1ccccc1	?	16µM*	-9%	?	-5%
CC(C)[C@@H]1Cc2[nH][nH]c(=O)c2[C@H](C(C)C)O1	-10	-24%	5%	-16%	-15%
O=C1N=C(N2CCN(Cc3ccccc3)CC2)S/C1=C/c1cccs1	/	12µM*	0%	-17%	14%
